{"source": "the supplement of paper PMC8728848", "binders": {"B1": {"name": "RetS (Pseudomonas aeruginosa), Q9HUV7 (protein)", "chain": "MVRLRIAIGLLVSFLLLLLGPMSPAVADDAGVSSVPLQTTATTPSANQNWRLLRDESAQLRIADVLQRKEQFRPLAKRSFIFPASPQAVWLQVQLPAQKVPSWLWIFAPRVQYLDYYLVQDGQLVRDQHTGESRPFQERPLPSRSYLFSLPVDGKPMTLYVRMTSNHPLMAWFDQIDEAGLVGLEKPAYAFGMLLGGMLLLLMYNLIRFAYSRSASSLWLAAVHAALAVCAAANLGLVAFWLPGLKFNQSLTADLGALGAAVSLLWFACSFFRGTAESRLNRLLQGEALLILAVGAIIAFTQQLWFSWLIYLLVILSSLSVPLIAAWHWYRGYQPARLIVAGMIVFNAGFMVFLPVLFGTKQLDPGWLVLGVFSFATLAGLVLSVSLTERQRLIQQLNLQQRTSEAAHTAELQTKAEFLAKISHEIRTPMNGVLGMTELLLGTPLSAKQRDYVQTIHSAGNELLTLINEILDISKLESGQIELDEVQFDLNALIEDCLDIFRVKAEQQRIELISFTQPQVPRVIGGDPTRLRQVVLSLLDNAFKQTEEGEILLVVALDDQGETPRLRIAVQDSGHPFDAKEREALLTAELHSGDFLSASKLGSHLGLIIARQLVRLMGGEFGIQSGSSQGTTLSLTLPLDPQQLENPTADLDGPLQGARLLVVDDNETCRKVLVQQCSGWGLNVSAVSSGKEALAQLRTKAHLREYFDVVLLDQDMPGMTGMQLAAKIKEDPNLNHDILLIMLTGISNAPSKIIARNAGIKRILAKPVAGYTLKATLADELAQRGVSGVTNYLQPAKEAQAPSLPSDFRILVAEDNSISTKVIRGMLNKLNLQPDTASNGQEALSAMKATQYDLVLMDCEMPVLDGFSATEQLRAWEAHEQRPHTPVVALTAHILSEHKERARLVGMDGHMAKPVELSQLRELIAYWVGERDRRRQGDALPS"}}, "assay_in_all_cases": "glycan array binding signal (z-score within array); higher = stronger binding", "settings_in_all_cases": "glycan notation: IUPAC condensed, linker removed", "key": {"[1]": {"target": "Fuc(a1-2)Gal", "how_it_was_run": "(§1)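 Columns mapping to the same glycan were averaged after glycan names were converted to IUPAC-condensed notation. The data come from 3228 arrays in the Consortium for Functional Glycomics database, limited to those with an available protein sequence. Binding is reported as a within-array Z-score averaged across arrays of one protein sequence and across linkers.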"}, "[2]": {"target": "Fuc(a1-2)Gal(b1-4)GlcNAc(b1-3)[Fuc(a1-2)Gal(b1-4)GlcNAc(b1-6)]GalNAc", "how_it_was_run": "as §1"}, "[3]": {"target": "Fuc(a1-2)Gal(b1-4)[Fuc(a1-3)]GlcNAc(b1-3)GalNAc", "how_it_was_run": "as §1"}, "[4]": {"target": "Fuc(a1-2)[Gal(a1-3)]Gal(b1-3)GlcNAc(b1-2)Man(a1-3)[Fuc(a1-2)[Gal(a1-3)]Gal(b1-3)GlcNAc(b1-2)Man(a1-6)]Man(b1-4)GlcNAc(b1-4)[Fuc(a1-6)]GlcNAc", "how_it_was_run": "as §1"}, "[5]": {"target": "Fuc(a1-2)[GalNAc(a1-3)]Gal(b1-3)GalNAc(a1-3)[Fuc(a1-2)]Gal(b1-4)GlcNAc", "how_it_was_run": "as §1"}, "[6]": {"target": "Fuc(a1-3)[Gal(b1-4)]GlcNAc(b1-4)Gal(b1-4)[Fuc(a1-3)]GlcNAc(b1-4)Gal(b1-4)[Fuc(a1-3)]GlcNAc", "how_it_was_run": "as §1"}, "[7]": {"target": "Gal(a1-4)Gal(b1-3)GlcNAc(b1-2)Man(a1-3)[Gal(a1-4)Gal(b1-3)GlcNAc(b1-2)Man(a1-6)]Man(b1-4)GlcNAc(b1-4)GlcNAc", "how_it_was_run": "as §1"}, "[8]": {"target": "Gal(a1-4)Gal(b1-4)Glc", "how_it_was_run": "as §1"}, "[9]": {"target": "Gal(a1-4)Gal(b1-4)GlcNAc(b1-2)Man(a1-3)[Gal(a1-4)Gal(b1-4)GlcNAc(b1-2)Man(a1-6)]Man(b1-4)GlcNAc(b1-4)GlcNAc", "how_it_was_run": "as §1"}, "[10]": {"target": "Gal(b1-3)[Fuc(a1-4)]GlcNAc(b1-2)Man(a1-3)[Gal(b1-3)[Fuc(a1-4)]GlcNAc(b1-2)Man(a1-6)]Man(b1-4)GlcNAc(b1-4)[Fuc(a1-6)]GlcNAc", "how_it_was_run": "as §1"}, "[11]": {"target": "Gal(b1-3)[Fuc(a1-4)]GlcNAc(b1-3)Gal(b1-4)GlcNAc", "how_it_was_run": "as §1"}, "[12]": {"target": "Gal(b1-4)Gal", "how_it_was_run": "as §1"}, "[13]": {"target": "Gal(b1-4)GlcNAc(b1-2)[Gal(b1-4)GlcNAc(b1-4)]Man(a1-3)[Gal(b1-4)GlcNAc(b1-2)[Gal(b1-4)GlcNAc(b1-6)]Man(a1-6)]Man(b1-4)GlcNAc(b1-4)GlcNAc", "how_it_was_run": "as §1"}, "[14]": {"target": "Gal(b1-4)GlcNAc(b1-3)[Gal(b1-4)GlcNAc(b1-6)]Gal(b1-4)GlcNAc", "how_it_was_run": "as §1"}, "[15]": {"target": "GalNAc(a1-3)Fuc(a1-2)Gal(b1-4)GlcNAc(b1-3)[GalNAc(a1-3)Fuc(a1-2)Gal(b1-4)GlcNAc(b1-6)]GalNAc", "how_it_was_run": "as §1"}, "[16]": {"target": "GalNAc(a1-3)GalNAc", "how_it_was_run": "as §1"}, "[17]": {"target": "GalNAc(b1-3)Gal", "how_it_was_run": "as §1"}, "[18]": {"target": "Glc(a1-4)Glc(a1-4)Glc(a1-4)Glc", "how_it_was_run": "as §1"}, "[19]": {"target": "Glc(a1-6)Glc(a1-6)Glc(a1-6)Glc", "how_it_was_run": "as §1"}, "[20]": {"target": "GlcNAc(a1-4)Gal(b1-4)GlcNAc(b1-3)Gal(b1-4)Glc", "how_it_was_run": "as §1"}, "[21]": {"target": "GlcNAc(a1-4)Gal(b1-4)GlcNAc(b1-3)Gal(b1-4)GlcNAc", "how_it_was_run": "as §1"}, "[22]": {"target": "GlcNAc(a1-4)Gal(b1-4)GlcNAc(b1-3)Gal(b1-4)[Fuc(a1-3)]GlcNAc(b1-3)Gal(b1-4)[Fuc(a1-3)]GlcNAc", "how_it_was_run": "as §1"}, "[23]": {"target": "GlcNAc(b1-2)Gal(b1-3)GalNAc", "how_it_was_run": "as §1"}, "[24]": {"target": "GlcNAc(b1-2)Man(a1-3)[GlcNAc(b1-2)Man(a1-6)]Man(b1-4)GlcNAc(b1-4)GlcNAc", "how_it_was_run": "as §1"}, "[25]": {"target": "GlcNAc(b1-2)[GlcNAc(b1-4)]Man(a1-3)[GlcNAc(b1-2)Man(a1-6)]Man(b1-4)GlcNAc(b1-4)GlcNAc", "how_it_was_run": "as §1"}, "[26]": {"target": "GlcNAc(b1-3)Gal(b1-4)Glc", "how_it_was_run": "as §1"}, "[27]": {"target": "GlcNAc(b1-3)GalNAc", "how_it_was_run": "as §1"}, "[28]": {"target": "GlcNAc(b1-4)GlcNAc(b1-4)GlcNAc(b1-4)GlcNAc(b1-4)GlcNAc(b1-4)GlcNAc", "how_it_was_run": "as §1"}, "[29]": {"target": "Man(a1-2)Man(a1-3)Man", "how_it_was_run": "as §1"}, "[30]": {"target": "Man(a1-2)Man(a1-3)[Man(a1-6)]Man(a1-6)[Man(a1-2)Man(a1-3)]Man(b1-4)GlcNAc(b1-4)GlcNAc", "how_it_was_run": "as §1"}}, "note": "This is one part of a sample in which the strongest signals are shown more often than they occur."}
{"binder": "B1", "values": [{"measurement": "glycan array binding signal (z-score)", "setting": "[1]", "value": 1.84}, {"measurement": "glycan array binding signal (z-score)", "setting": "[2]", "value": 0.163}, {"measurement": "glycan array binding signal (z-score)", "setting": "[3]", "value": 1.16}, {"measurement": "glycan array binding signal (z-score)", "setting": "[4]", "value": 2.79}, {"measurement": "glycan array binding signal (z-score)", "setting": "[5]", "value": 0.731}, {"measurement": "glycan array binding signal (z-score)", "setting": "[6]", "value": -0.414}, {"measurement": "glycan array binding signal (z-score)", "setting": "[7]", "value": 5.23}, {"measurement": "glycan array binding signal (z-score)", "setting": "[8]", "value": -0.16}, {"measurement": "glycan array binding signal (z-score)", "setting": "[9]", "value": 3.05}, {"measurement": "glycan array binding signal (z-score)", "setting": "[10]", "value": -0.397}, {"measurement": "glycan array binding signal (z-score)", "setting": "[11]", "value": 0.071}, {"measurement": "glycan array binding signal (z-score)", "setting": "[12]", "value": 3.18}, {"measurement": "glycan array binding signal (z-score)", "setting": "[13]", "value": 0.39}, {"measurement": "glycan array binding signal (z-score)", "setting": "[14]", "value": -1.17}, {"measurement": "glycan array binding signal (z-score)", "setting": "[15]", "value": 1.02}, {"measurement": "glycan array binding signal (z-score)", "setting": "[16]", "value": -0.917}, {"measurement": "glycan array binding signal (z-score)", "setting": "[17]", "value": -0.593}, {"measurement": "glycan array binding signal (z-score)", "setting": "[18]", "value": -0.095}, {"measurement": "glycan array binding signal (z-score)", "setting": "[19]", "value": -0.394}, {"measurement": "glycan array binding signal (z-score)", "setting": "[20]", "value": 0.236}, {"measurement": "glycan array binding signal (z-score)", "setting": "[21]", "value": 6.62}, {"measurement": "glycan array binding signal (z-score)", "setting": "[22]", "value": 4.27}, {"measurement": "glycan array binding signal (z-score)", "setting": "[23]", "value": -0.622}, {"measurement": "glycan array binding signal (z-score)", "setting": "[24]", "value": 0.152}, {"measurement": "glycan array binding signal (z-score)", "setting": "[25]", "value": -0.599}, {"measurement": "glycan array binding signal (z-score)", "setting": "[26]", "value": 2.75}, {"measurement": "glycan array binding signal (z-score)", "setting": "[27]", "value": -0.143}, {"measurement": "glycan array binding signal (z-score)", "setting": "[28]", "value": 0.22}, {"measurement": "glycan array binding signal (z-score)", "setting": "[29]", "value": -1.17}, {"measurement": "glycan array binding signal (z-score)", "setting": "[30]", "value": 0.409}]}
